31 compounds from PubChem BioAssay (NCATS) can be followed below.

Inconclusive results are not listed. Entries that show only a call come without a potency. Values without a mark were called inactive. Active and inactive are the calls of the source. Calls come from the whole dose curve; as a rule, active = well fitted cell-killing curve with a large enough effect; inconclusive = small, poorly fitted or top-dose-only effect, or effect the other way; inactive = flat fitted curve, though single readings scatter.
Potency is the fitted concentration of half-maximal effect.

The assay deals with HeLa. As to the kind of experiment: Primary qHTS to identify gynecologic anti-cancer compounds using libraries of approved drugs and bioactive compounds (AID 1345084). Note: nearly all actives have a fitted effect of over 55% in size. As to conditions: Gynecologic cancer cell panel viability, ATPlite luminescence, 48 h; series mostly up to 57.5 µM. In a few lines: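 Cell viability after 48 h drug treatment, ATPlite luminescence readout; five doses.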
On the technique in general: Quantitative high-throughput screening tests each substance at several concentrations.
For `CN1Cc2c(N)cccc2C(c2ccccc2)C1` (stereo unspecified), the Potency entry was “inactive”.

For the compound `C(#Cc1cccc(CN2CCOCC2)c1)CCN1CCCCC1`, the Potency result was “inactive”.

As for `C/C=C(\C)C(=O)O[C@H]1[C@H](O)[C@]2(COC(C)=O)[C@H](O)C[C@]3(C)C(=CCC4[C@@]5(C)CC[C@H](O[C@@H]6O[C@H](C(=O)O)[C@@H](O[C@@H]7O[C@H](CO)[C@@H](O)[C@H](O)[C@H]7O)[C@H](O)[C@H]6O[C@@H]6O[C@H](CO)[C@@H](O)[C@H](O)[C@H]6O)[C@](C)(CO)C5CC[C@]43C)[C@@H]2CC1(C)C` (stereo partly specified), the activity change, negative = cytotoxicity is 15.8% [at 11.6 µM].

On to `C[C@]12C=CC(=O)C=C1CC[C@@H]1[C@@H]2[C@@H](O)C[C@@]2(C)[C@H]1CC[C@]2(O)C(=O)COC(=O)CCC(=O)O`, for which the Potency entry was “inactive”.

`CC1=C2[C@@H]([C@H](C)CC[C@H]2/C=C(\C)C(=O)O)[C@H](O)C1`: the Potency entry is “inactive”.

Consider `CC(=O)c1c(C)cc(O[C@@H]2O[C@H](CO)[C@@H](O)[C@H](O)[C@H]2O)cc1O`, for which the Potency result is “inactive”.

For the compound `OC[C@H]1O[C@@H](OCCc2ccc(O)cc2)[C@H](O)[C@@H](O)[C@@H]1O`, the Potency entry is “inactive”.

In the case of `C[C@@H]1C[C@H]2[C@@H]3CCC4=CC(=O)C=C[C@]4(C)[C@@]3(F)[C@@H](O)C[C@]2(C)[C@@]1(O)C(=O)COP(=O)(O)O`, the Potency result was “inactive”.

With `CC(=O)N1CCN(NC(=O)c2ccc(F)cc2)CC1`, the Potency entry is “inactive”.

As to `NC(Cc1c[nH]c2ccccc12)C(=O)NC(CCC(=O)O)C(=O)O` (stereo unspecified), the Potency entry is “inactive”.

As for `CC[C@H](/C=C/[C@@H](C)[C@H]1CC[C@H]2[C@@H]3CC=C4C[C@@H](O)CC[C@]4(C)[C@H]3CC[C@]12C)C(C)C`, the activity change, negative = cytotoxicity was -1.7% [at 6.55 µM].

For the compound `CCOc1ccc(C(Nc2ccccn2)c2ccc3ccc(C)nc3c2O)cc1C` (stereo unspecified), the Potency result is “inactive”.

With `COc1cc(C2Oc3c(OC)cc(/C=C/C(=O)OC[C@H]4O[C@@H](OC(C)(C)C(=O)O)[C@H](O)[C@@H](O)[C@@H]4O)cc3C2CO)ccc1O` (stereo partly specified), the Potency entry was “inactive”.

In the case of `COC1=CC(=O)C[C@@H](C)[C@]12Oc1cc(OC)cc(OC)c1C2=O`, the Potency entry is “inactive”.

In the case of `COc1c(C)c(OCC=C(C)C)cc2c1C(=O)NC2=O`, the Potency result was “inactive”.

In the case of `C[C@]12CCC(=O)C=C1[C@@H](O)C[C@@H]1[C@@H]2[C@@H](O)C[C@@]2(C)[C@H]1CC[C@]2(O)C(=O)CO`, the Potency result is “inactive”.

As to `Cn1c(=O)cc(N2CCCC(N)C2)n(Cc2ccccc2C#N)c1=O` (stereo unspecified), the Potency result was “inactive”.

In the case of `CC(=O)O[C@H]1C[C@@H]2[C@]3(CC[C@]4(C)[C@@H](C5(C)CCC(C(C)(C)O)O5)[C@@H](O)C[C@@]24C)C[C@@]32CC[C@H](O[C@@H]3OC[C@@H](O)[C@H](O)[C@H]3O)C(C)(C)[C@H]12` (stereo partly specified), the Potency result was “inactive”.

As for `COc1cc(C[C@H]2COC(=O)[C@@H]2Cc2ccc(O)c(OC)c2)ccc1O`, the Potency entry is “inactive”.

Consider `CCC(=O)NS(=O)(=O)c1ccc(-c2c(-c3ccccc3)noc2C)cc1`, for which the Potency result was “inactive”.

`C=CC(C)(O)CO[C@@H]1O[C@H](CO)[C@@H](O)[C@H](O)[C@H]1O` (stereo partly specified): the Potency result is “inactive”.

On to `Clc1ccc(CN[C@H]2CCN(c3ncc(Br)cn3)C2)c(Cl)c1`, for which the Potency result is “inactive”.

For the compound `CC(C)C(=O)c1cn(CC(=O)COc2ccc(Oc3ccccc3)cc2)c2ccc(C(=O)O)cc12`, the Potency result was “inactive”.

In the case of `CC(C)C1=CC2=CCC3[C@](C)(CCC[C@@]3(C)C(=O)O)C2CC1O` (stereo partly specified), the Potency entry was “inactive”.

Regarding `CC[C@H]1OC(=O)C[C@@H](O)[C@H](C)[C@@H](O[C@@H]2O[C@H](C)[C@@H](O)[C@H](N(C)C)[C@H]2O)[C@@H](CCN2C[C@H](C)C[C@H](C)C2)C[C@@H](C)C(=O)/C=C/C(C)=C/[C@@H]1CO[C@@H]1O[C@H](C)[C@@H](O)[C@@H](OC)[C@H]1OC`, the Potency entry is “inactive”.

With `CC(C)NC[C@H](O)COc1ccc(CCOCC2CC2)cc1`, the Potency result is “inactive”.

Take `CC(=O)OC(C)OC(=O)C(C)c1ccc(-c2ccccc2)c(F)c1` (stereo unspecified): the Potency entry was “inactive”.

Turning to `C=C1C(=O)O[C@H]2[C@H]1[C@@H](OC(=O)C(C)CO)C[C@@]1(C)[C@H](O)CCC(=O)[C@H]21` (stereo partly specified), the Potency result was “inactive”.

On to `CCC(C)(O)C(O)C(=O)OCc1ccc(O[C@@H]2O[C@H](CO)[C@@H](O)[C@H](O)[C@H]2O)c(OC)c1` (stereo partly specified), for which the Potency entry was “inactive”.

On to `NS(=O)(=O)OC[C@@H]1C[C@@H](n2ccc3c(N[C@H]4CCc5ccccc54)ncnc32)C[C@@H]1O`, for which the Potency result was “inactive”.

`COc1ccc(C[C@H](N)C(=O)N[C@H]2[C@@H](O)[C@H](n3cnc4c(N(C)C)ncnc43)O[C@@H]2CO)cc1`: the Potency is 2 µM (active).
